Compound activity deposited in PubChem BioAssay by several laboratories.
ERa SRC1 inh: blocks coactivator binding to human estrogen receptor alpha; P03372; TR-FRET ER-alpha LBD / SRC-1 peptide, estradiol-bound; inhibition, % at 25.6 µM; 86,000 compounds, 1.7% hits; AID 629; in the data active = inhibition above about 50%;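 also: 0% = receptor plus peptide control and 100% = peptide only without receptor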
ERa SRC1 pot: enhances coactivator binding to human estrogen receptor alpha; TR-FRET ERalpha-LBD/SRC-Cy5 coactivator binding, 2 h; 100 = basal binding, no effect; 86,000 compounds, 1.3% hits; coactivator binding (% of control), % at 25.6 µM; P03372; in the data active = activity above about 200%;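 also: binding measured in presence of low estradiol as agonist stimulus; 0% = peptide alone without receptor and 100% = receptor with peptide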
Candida biofilm: kills Candida albicans biofilms; C. albicans biofilm + clotrimazole, Alamar Blue; inhibition, % at 6 µM; 85,000 compounds, 0.14% hits;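 active = inhibition above 20%; inactive = inhibition below 20%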;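 also: preformed 24 hr biofilms exposed to compound for 48 hr; 0% = biofilm without compound and 100% = blank killed by clotrimazole plus chlorhexidine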
ERb SRC1 inh: ER-beta (human) coactivator binding inhibition. Q92731. TR-FRET ER-beta LBD / SRC1-Cy5 peptide binding; receptor agonist-loaded with 1 µM estradiol. inhibition, % at 25.6 µM. 86,000 compounds, 1.3% hits. AID 633;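 active = compounds whose percent inhibition of the receptor-coactivator binding signal exceeds about 50% in the single-dose screen, limit read from the data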;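 also: 0% = receptor plus peptide wells without compound and 100% = peptide-only wells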
MT1-MMP txn act: MT1-MMP promoter transcription activation. HT1080 MT1-MMP promoter luciferase reporter, luminescence, overnight; hits give high values. activation factor at 10 µM. 86,000 compounds, 0.16% hits. AID 750;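 active = activation factor of at least 2 for MT1-MMP transcription at 10 µM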
Smad3 inh: blocks human Smad3 binding to FoxH1 peptide | TR-FRET Smad3/Dy647-FoxH1 peptide binding, europium anti-His | inhibition, % at 25 µM | 88,000 compounds, 0.29% hits | P84022;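 active = compounds that reduce the energy-transfer binding signal between the protein and its labelled peptide by more than half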;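 also: 0% = Smad3 plus labelled peptide maximal FRET and 100% = peptide-only background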
Target sequence (P84022 whole entry, looked up): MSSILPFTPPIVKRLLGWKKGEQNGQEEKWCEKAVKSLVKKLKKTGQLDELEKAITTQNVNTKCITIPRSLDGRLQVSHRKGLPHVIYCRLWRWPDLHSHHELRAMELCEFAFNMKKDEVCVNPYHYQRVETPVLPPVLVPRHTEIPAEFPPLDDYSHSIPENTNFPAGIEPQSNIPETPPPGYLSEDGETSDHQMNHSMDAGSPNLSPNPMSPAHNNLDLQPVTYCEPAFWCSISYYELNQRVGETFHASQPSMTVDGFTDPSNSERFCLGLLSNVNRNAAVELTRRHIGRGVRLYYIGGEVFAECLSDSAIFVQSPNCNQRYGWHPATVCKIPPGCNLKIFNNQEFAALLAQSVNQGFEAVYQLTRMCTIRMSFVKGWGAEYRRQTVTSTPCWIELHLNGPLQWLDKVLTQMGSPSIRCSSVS
Active calls of the source: *; / = no result shown; [ ] = another dose, or the depositor's remark. Compounds with a hit are over-represented: about 3.8% of the library has one in this group of screens.

SMILES | ERa SRC1 inh | ERa SRC1 pot | Candida biofilm | ERb SRC1 inh | MT1-MMP txn act | Smad3 inh
CC1(C)[C@@H]2CC[C@@]1(C)CN(CCC[N+](C)(C)C)C2 | / | / | / | / | / | 30
COc1ccc(C[C@@H](N)c2ccc(OC)cc2)cc1 | / | / | / | / | / | -15
O=C(O)C[C@@H]1OCC=C2CN3CC[C@]45c6ccccc6N[C@H]4[C@H]1[C@H]2C[C@H]35 | / | / | / | / | / | -14
CC1(C)CC(=N[N-]C(N)=[SH+])CC(C)(C)N1.CC1(C)CC(=N[N-]C(N)=[SH+])CC(C)(C)N1.[Ni] | / | / | / | / | / | 68*
O=C(O)CNC(=O)c1ccc([As](=O)(O)O)cc1 | / | / | / | / | / | -5
CN1C(=O)/C(=C/c2ccc(N3CCCCCC3)o2)C(=O)NC1=S | -9 | 112 | 6 | -8 | 2.2* | -14
C[C@H]1CC[C@]2(NC1)O[C@H]1C[C@H]3[C@H]4CC=C5C[C@@H](O)CC[C@]5(C)[C@@H]4CC[C@]3(C)[C@H]1[C@@H]2C | / | / | / | / | / | 11
CCOC(=O)[C@@H]1[C@H]2c3ccccc3-c3ccccc3[C@@H]2C[C@H]1O | / | / | / | / | / | 18
COc1cc2c(cc1OC)[C@]13CCN4CC5=CCO[C@@H](CC(=O)O)[C@H]([C@H]5C[C@H]41)[C@@H]3N2 | / | / | / | / | / | 88*
COc1cc2cc(c1Cl)N(C)C(=O)C[C@H](OC(=O)C(C)C)[C@]1(C)O[C@H]1[C@@H](C)[C@H]1C[C@](O)(NC(=O)O1)[C@@H](OC)/C=C\C=C(\C)C2 | / | / | / | / | / | 4
N=C(N)n1cc(/C=N/N=C(N)N)cn1 | / | / | / | / | / | -15
O=C1N[C@]2(CN3CCC2CC3)C(=O)N1CN(Cc1ccccc1)c1ccccc1 | / | / | / | / | / | -4
C[C@H]1CCC[C@@H](O)CCC/C=C/c2cc(O)cc(O)c2C(=O)O1 | 3 | 466* | 6 | 7 | 0.9 | 1
O=c1[nH]c(=O)n(Cc2ccco2)c(O)c1C=NCc1cccs1 | 9 | 88 | 6 | 22 | / | -4
COC(=O)[C@@H]1c2cc3c(c(O)c2[C@@H](O)C[C@]1(C)O)C(=O)c1c(O)cc2c(c1C3=O)O[C@H]1O[C@]2(C)[C@@H](O)[C@H](N(C)C)[C@H]1O | / | / | / | / | / | 27
Cc1nn(C)c(C)c1/C=C1/CC2C3CC=C4CC(O)CCC4(C)C3CCC2(C)C1=O (stereo not given) | 6 | 81 | -1 | 7 | 1.2 | -11
O=c1[nH]c(=O)n(CCc2ccccc2)c(O)c1C=NCc1ccc2c(c1)OCO2 | 55*[fluorescence artefact?] | 267*[fluorescence artefact?] | 6 | 36 | 1 | 9
COC(=O)c1c(C)ccc2c(O)c3c(cc12)C(=O)c1c2c(cc(O)c1C3=O)[C@@]1(C)O[C@@](C)(O2)[C@@H](O)[C@H](N(C)C)[C@H]1O | / | / | / | / | / | 94*
C[C@]12CCC(=O)C=C1C[C@H](O)[C@@H]1[C@@H]2CC[C@@]2(C)[C@H]1CC[C@]2(C)O | / | / | / | / | / | 38
Nc1ccccc1N=Cc1c(O)n(CCC2=CCCCC2)c(=O)[nH]c1=O | 57* | 140 | -2 | 30 | 1.1 | 1
Cc1nc2c(=O)n(C)c(=O)nc-2n(C)n1 | -8 | 108 | 5 | -8 | 0 | 80*
CN1C[C@@H](C(=O)N[C@@]2(C)O[C@@]3(O)[C@H]4CCCN4C(=O)[C@@H](Cc4ccccc4)N3C2=O)C=C2c3cccc4[nH]cc(c34)C[C@@H]21 | / | / | / | / | / | 20
Nc1ccnn1C1CCNCC1 | 96*[fluorescence artefact?] | 43 | 5 | 95*[fluorescence artefact?] | 0.9 | 19
CC1(C)CC(=O)C(C2(O)C(=O)NC(=O)NC2=O)=C(O)C1 | -8 | 121 | 4 | -6 | 1.1 | 65*[fluorescence artefact?]
CC(C)(O)/C=C/C(=O)[C@](C)(O)[C@H]1[C@H](O)C[C@@]2(C)[C@@H]3CC=C4[C@H](C=C(O)C(=O)C4(C)C)[C@@]3(C)C(=O)C[C@]12C | / | / | / | / | / | -5
SMILES | ERa SRC1 inh | ERa SRC1 pot | Candida biofilm | ERb SRC1 inh | MT1-MMP txn act | Smad3 inh
O=c1[nH]c(=O)n(CCC2=CCCCC2)c(O)c1C=Nc1cccc(F)c1 | 20 | 254* | 5 | 10 | 1.1 | 15
C[C@@H]1CC[C@@H]2N(C1)C[C@@H]1[C@](O)([C@H](O)C[C@]3(O)[C@H]4CC[C@@H]5[C@]6(O)O[C@@]4(C[C@@]13O)[C@@]5(C)CC[C@H]6O)[C@@]2(C)O | / | / | / | / | / | 1
O=C1NC(=O)C(=Cc2cn(CCOc3ccc4c(c3)OCO4)c3ccccc23)C(=O)N1 | 84*[fluorescence artefact?] | 131 | -1 | 60*[fluorescence artefact?] | 1.3 | 8
COc1cc(/C=C2\C(=O)NC(=O)N(c3ccccc3)C2=O)cc(OC)c1O | -3 | 97 | 5 | -4 | 1.1 | 4
N[C@@H](CSC1c2ccccc2-c2ccccc21)C(=O)O | / | / | / | / | / | 1
Cc1cc(/C=C2/C(=O)NC(=O)N(c3ccccc3)C2=O)c(C)n1-c1ccc(F)cc1 | 52* | 110 | 3 | 43 | 1.2 | -6
O=c1[nH]cnc2[nH]cc(CN3CCCCC3)c12 | / | / | / | / | / | 78*
CCCC[C@@H]1C[C@H]1[C@@H](NP(=O)(c1ccccc1)c1ccccc1)c1ccc(Cl)cc1 | / | / | / | / | 1.1 | /
C[C@]12CC[C@H](O[C@@H]3O[C@H](CO)[C@@H](O)[C@H](O)[C@H]3O)C[C@@H]1CC[C@@H]1[C@@H]2CC[C@]2(C)[C@@H](C3=CCOC3=O)CC[C@@]12O | / | / | / | / | / | 56*
COc1cccc2c1C(=O)c1c(O)c3c(c(O)c1C2=O)C[C@](O)(/C(C)=N/O)C[C@@H]3O[C@@H]1C[C@H](N)[C@@H](O)[C@H](C)O1 | / | / | / | / | / | 13
Nc1nc2c(c(=S)[nH]1)[n]([Hg][c]1cc([N+](=O)[O-])ccc1O)c[n+]2[C@H]1O[C@H](CO)[C@@H](O)[C@@H]1O | / | / | / | / | / | 46
COc1cc2c(cc1OC)[C@]13CC[N@+]4(C)CC5=CCO[C@@H]6CC(=O)N2[C@@H]1[C@@H]6[C@@H]5C[C@]34O | / | / | / | / | / | 93*
Nc1ccc([As](=O)(O)O)cc1 | / | / | / | / | 0.9 | /
O=C(O)/C=C/c1ccc[c]([Sb](=[O])([OH])[OH])c1 | / | / | / | / | / | 90*
c1ccc(CCN2CCOCC2)nc1 | / | / | / | / | / | 8
CO[C@@H]([CH2][Hg][n]1cnc2c1c(=O)n(C)c(=O)n2C)CN1C(=O)c2ccccc2S1(=O)=O | / | / | / | / | / | 64*
c1ccc2c(c1)Sc1ccccc1N2C[C@H]1CN2CCC1CC2 | / | / | / | / | / | 77*
CC[C@@H](CO)NC(=O)[C@@H]1C=C2c3cccc4c3c(cn4C)C[C@H]2N(C)C1 | 27 | 43 | 1 | 51*[fluorescence artefact?] | 1 | 7
O=C(O)c1cccc([As]=[As]c2cccc(C(=O)O)c2)c1 (stereo not given) | / | / | / | / | / | 55*
CC1=NN(c2ccc(S(=O)(=O)O)cc2C)C(=[OH+])[C@@H]1N=Nc1cc(S(=O)(=O)O)ccc1C(=O)O.O.[Cr] | / | / | / | / | / | 11
Cc1ccc(S(=O)(=O)Cc2ccc(C(=O)N3CCC4(CC3)OCCO4)o2)cc1 | 51* | 49 | 6 | 56* | 1.2 | -3
CCn1ncc(/C=C2/CC3C4CC=C5CC(O)CCC5(C)C4CCC3(C)C2=O)c1C (stereo not given) | -32 | 542*[fluorescence artefact?] | 4 | 7 | 1.3 | -421
O=[As](O)(O)c1ccc(Cc2ccc([As](=O)(O)O)cc2)cc1 | / | / | / | / | / | 79*
N#Cc1c(/N=C/c2c(O)n(Cc3ccco3)c(=O)[nH]c2=O)sc2c1CCCC2 | 45 | 86 | 11 | 75* | 1.2 | 23
NC(N)=NCCN=C(N)N | / | / | / | / | / | 36
